{
  "source": "PubChem BioAssay AID624298",
  "about": "(National Center for Advancing Translational Sciences (NCATS), 2012)",
  "note": "Records with an inconclusive call do not appear. Values without a mark were called inactive. Calls of active or inactive are those of the source. Calls follow the shape of the dose curve; as a rule, active = well fitted activation curve with a large enough effect; inconclusive = small, poorly fitted or top-dose-only effect; inactive = no such curve, though single readings can be large or run the other way. Potency is read from the fitted curve at half-maximal effect.",
  "data": [
    {"test": "Activators of T cell receptors: Hit Validation; as to activation: 0% is about no effect", "settings": "primary human leukocytes, cytokine release by HTRF, 48 h", "from_the_text": "(§1) Normally activation of naive T cells requires two signals. 1. A signal through the T cell receptor (TCR) which provides antigen specificity to the response. 2. Signals through co-stimulatory molecules, which are necessary for proliferation, survival and cytokine production. In the absence of co-stimulatory signals T cells are not effectively activated, and may even be rendered anergic or unresponsive to subsequent signaling. This lack of costimulation has been shown in multiple model systems to be a major factor in the limited strength and effectiveness of anti-tumor T cell responses. The goal of this project is to identify small molecule compounds that will stimulate T cell activation in the presence of TCR signaling but in the absence of co-stimulatory signals, thereby allowing activation of naive T cells in the absence of co-stimulation. Identification of such compounds would have clear experimental and clinical applications in instances where desirable antigen-specific immune responses are not generated due to a lack of co-stimulation, for example in the generation of anti-tumor responses.\n(§2) In collaboration between the National Cancer Institute and NIH Chemical Genomics Center, a high-throughput amenable screen was developed to discover small molecules that co-stimulate and activate human T cell receptors. The screen will be carried out using a novel homogeneous time resolved fluorescence energy transfer (HTRF) assay to measure production of the cytokine IL-2 by activated T cells and will be tested against the NIH Molecular Libraries Small Molecule Repository (MLSMR). This is the same assay tested against the hits identified in the primary screen.\n(§3) NIH Chemical Genomics Center [NCGC]\n(§4) NIH Molecular Libraries Probe Centers Network [MLPCN]\n(§5) Assay Submitter (PI): Richard Hodes, National Cancer Institute, NIH\n(§6) Primary human leukocytes are incubated with a-CD3 beads and compounds for 48 hr. The amount of secreted IL-2 is then assayed with a HTRF IL-2 kit. The presence of IL-2 cytokine captures the detection reagents and brings the a-IL-2-K and a-IL-2-d2 into close proximity. Upon excitation with 320nm light, the europium cryptate is capable of transferring energy to acceptor molecules within close proximity, resulting in acceptor molecule emission at 665nm.", "values": [
      {"smiles": "C=C(C)[C@@]12OC3(c4ccccc4)O[C@@H]1C1[C@@H]4O[C@]4(CO)[C@@H](O)[C@]4(O)C(=O)C(C)=C[C@H]4[C@@]1(O3)[C@H](C)[C@H]2OC(=O)/C=C/C=C/c1ccccc1", "note": "(stereo not given in full)", "Potency": "0.002 µM (active)"},
      {"smiles": "CN(C)c1ccc(/C=C/c2cc[n+](C)c3ccccc23)cc1", "Potency": "7.91 µM (active)"}
    ]},
    {"test": "Activators of T cell receptors: Hit Validation; as to activation: 0% is about no effect", "settings": "primary human leukocytes, cytokine release by HTRF, 48 h; TCR-stimulated with anti-CD3 beads", "from_the_text": "as §1, §2, §3, §4, §5, §6", "values": [
      {"smiles": "CN(C)c1ccc(/C=C/c2cc[n+](C)c3ccccc23)cc1", "Potency": "6.28 µM (active)"}
    ]},
    {"test": "Activators of T cell receptors: Hit Validation; as to activation: 0% is about no effect", "settings": "primary human leukocytes, cytokine release by HTRF, 48 h; at 46.1 µM (top of the series)", "from_the_text": "as §1, §2, §3, §4, §5, §6", "units": {"activation": "%"}, "values": [
      {"smiles": "COc1ccc(N/N=C/c2c(O)n(-c3ccc(C)c(C)c3)c(=O)[nH]c2=O)cc1", "activation": 11.6},
      {"smiles": "C#C[C@]1(O)CC[C@H]2[C@@H]3CCC4=CC(=O)CC[C@]4(C)[C@H]3CC[C@@]21C", "activation": -6.05},
      {"smiles": "COc1ccc(/C=C/C(=O)c2c(O)n(CCC3=CCCCC3)c(=O)[nH]c2=O)cc1", "activation": 2.49},
      {"smiles": "CCC(C)n1c(O)c(C=NC(C)c2ccccc2)c(=O)[nH]c1=S", "note": "(stereo not given)", "activation": 6.34}
    ]},
    {"test": "Activators of T cell receptors: Hit Validation; as to activation: 0% is about no effect", "settings": "primary human leukocytes, cytokine release by HTRF, 48 h; at 46.1 µM (top of the series); TCR-stimulated with anti-CD3 beads", "from_the_text": "as §1, §2, §3, §4, §5, §6", "units": {"activation": "%"}, "values": [
      {"smiles": "CC(C)[C@]12CC(=O)[C@H](C)[C@H]1C2", "activation": -2.87},
      {"smiles": "Nc1cc(Cl)cc(Cl)c1", "activation": -3.76},
      {"smiles": "Cc1ccc(OC(F)F)c(N2C(=O)C3C4CCC(O4)C3C2=O)c1", "note": "(stereo not given)", "activation": -0.91}
    ]}
  ]
}
